Laboratory results: PubChem BioAssay (NCATS)
Several values for one entry are separate records, joined by “and”; a condition that tells them apart may be missing. Identical values can stand only once. Values without a mark were called inactive. Records with an inconclusive call do not appear. Activity calls are given as the source filed them. Unless noted, calls come from the whole dose curve; as a rule, active = well fitted curve in either direction with a large enough effect (not every such curve was filed as active); inconclusive = small, poorly fitted or top-dose-only effect, or another doubt; inactive = flat fitted curve, though single readings scatter.

Assays:
[1] = AP1 Signaling Pathway (AID 357);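 note: ME-180 reporter cells stimulated with EGF at its EC50 level; % is set by controls: 0 for no effect and ±100 for the full control effect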
Outline: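 Cells are seeded overnight, exposed to compound titrations and an EC50 level of EGF for 5 hours at 37 °C, then loaded with CCF4 dye for 2.5 hours. Beta-lactamase activity under the AP-1 element is read as a blue/green ratio.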

[2] = target: Cytochrome P450 1A2 (Homo sapiens) (UniProt P05177); assay: p450-cyp1a2 (AID 410; calls by dose curve; note: potency is the fitted concentration of half-maximal effect;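 for activity change, negative = inhibition: -100% = full effect of reference inhibitor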)
Sequence of Cytochrome P450 1A2 (Homo sapiens) (P05177 whole entry, looked up): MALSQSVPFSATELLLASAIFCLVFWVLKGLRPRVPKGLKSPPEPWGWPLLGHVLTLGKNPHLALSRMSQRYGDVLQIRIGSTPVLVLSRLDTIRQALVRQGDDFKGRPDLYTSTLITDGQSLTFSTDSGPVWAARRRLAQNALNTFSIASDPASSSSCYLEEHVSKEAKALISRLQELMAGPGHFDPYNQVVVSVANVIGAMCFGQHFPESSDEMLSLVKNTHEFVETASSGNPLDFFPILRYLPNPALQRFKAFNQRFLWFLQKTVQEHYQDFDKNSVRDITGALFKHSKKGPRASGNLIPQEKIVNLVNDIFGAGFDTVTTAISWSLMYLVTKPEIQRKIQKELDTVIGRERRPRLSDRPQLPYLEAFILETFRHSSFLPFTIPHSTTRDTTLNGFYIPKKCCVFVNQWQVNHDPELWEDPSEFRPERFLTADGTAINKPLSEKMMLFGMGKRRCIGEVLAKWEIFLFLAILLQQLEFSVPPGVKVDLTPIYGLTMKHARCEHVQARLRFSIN
Outline: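 Luminescent demethylation readout: Luciferin-ME (100uM, equal to Km) turned over by 20nM CYP1A2 for 60 min at room temperature after NADPH regeneration addition, following 10 min compound preincubation. Normalization used 57 uM furafylline as full inhibition.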

[3] = Stat Signaling Pathway (AID 446);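 note: ME-180 cervical cancer cells given 40 pM IL-6 alongside compound; SIE-controlled beta-lactamase reporter measured as 460/530 nm FRET emission ratio; % is set by controls: 0 for no effect and ±100 for the full control effect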
Outline: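 FRET read-out (405 nm excitation, 460/530 nm emission) of a beta-lactamase reporter under a STAT-inducible element in ME-180 cervical carcinoma cells. Cells with compound receive 40 pM IL-6 for 5 h. Values are normalised to AC90 stimulation and AC90 JAK-inhibitor controls.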

[4] = target: Glucocorticoid receptor (Homo sapiens) (UniProt P04150); assay: GR-GFP Redistribution (AID 450;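 active = compounds whose dose series gives a full or clear partial fitted curve of increased nuclear translocation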; note: potency is the fitted concentration of half-maximal effect); conditions: U2OS GR-GFP nuclear translocation, laser cytometry, 2 h
Sequence of Glucocorticoid receptor (Homo sapiens) (P04150 whole entry, looked up, the tested form may be a part): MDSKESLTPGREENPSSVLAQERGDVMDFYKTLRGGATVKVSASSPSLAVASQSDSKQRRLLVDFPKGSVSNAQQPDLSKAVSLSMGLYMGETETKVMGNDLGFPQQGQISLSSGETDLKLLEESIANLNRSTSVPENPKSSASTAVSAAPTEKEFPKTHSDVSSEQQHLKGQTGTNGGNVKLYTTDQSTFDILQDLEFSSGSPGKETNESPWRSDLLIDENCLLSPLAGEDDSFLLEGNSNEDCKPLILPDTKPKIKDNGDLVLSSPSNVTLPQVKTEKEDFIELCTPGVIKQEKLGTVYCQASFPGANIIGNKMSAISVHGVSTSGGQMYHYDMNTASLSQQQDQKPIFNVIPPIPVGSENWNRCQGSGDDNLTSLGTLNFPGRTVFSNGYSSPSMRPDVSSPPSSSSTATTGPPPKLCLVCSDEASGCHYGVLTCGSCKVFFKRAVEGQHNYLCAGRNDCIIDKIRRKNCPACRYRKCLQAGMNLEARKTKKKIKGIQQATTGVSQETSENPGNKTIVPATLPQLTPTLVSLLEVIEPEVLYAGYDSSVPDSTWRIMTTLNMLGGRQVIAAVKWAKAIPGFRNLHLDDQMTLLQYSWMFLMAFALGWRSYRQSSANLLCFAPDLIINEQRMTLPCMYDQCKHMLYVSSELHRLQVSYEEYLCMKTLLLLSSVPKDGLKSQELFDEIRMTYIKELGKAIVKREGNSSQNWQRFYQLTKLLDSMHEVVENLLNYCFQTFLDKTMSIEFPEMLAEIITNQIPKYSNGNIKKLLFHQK

[5] = target: Glucocorticoid receptor (Homo sapiens) (UniProt P04150); assay: GR-EFC Redistribution (AID 451; calls by dose curve; note: potency is the fitted concentration of half-maximal effect); conditions: CHO-K1 GR-EFC translocation, beta-gal luminescence, 2 h
Outline: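 CHO-K1 cells expressing nuclear EA and GR-ED fragments of b-gal; compounds titrated up to 46 uM final, 2 h at 37 C. GR nuclear translocation read as complemented b-gal luminescence after 1 h RT detection.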

[6] = target: Mitogen-activated protein kinase 10 (Mus musculus) (UniProt Q61831); assay: JNK3 AlphaScreen Assay (AID 530);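 note: kinase came from lysate of stimulated human HepG2 cells; signal reports phosphorylation of biotinylated GST-cJun 1-79 at Ser73 with 10 µM ATP; % is set by controls: 0 for no effect and ±100 for the full control effect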
Outline: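 Activity was read by AlphaScreen after JNK3-containing HepG2 lysate (cytokine pre-activated) phosphorylated biotinylated GST-cJun with 10 uM ATP at room temperature. Phospho-Ser73 cJun antibody with Protein-A acceptor beads provided detection.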

[7] = NFAT Signaling Pathway (AID 444); conditions: Jurkat NFAT-bla M1, carbachol, beta-lactamase ratio, 5 h;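 note: carbachol stimulus at about its EC50 of 1 µM final; % is set by controls: 0 for no effect and ±100 for the full control effect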
Outline: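 Jurkat cells with NFAT-driven β-lactamase reporter and co-expressed M1 receptor, stimulated with carbachol (final 1 uM, ~EC50), compound titration, 5 h at 37 °C. CCF4 loaded 1 h at RT; 460/530 nm ratio gave %activity and AC50.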

[8] = Cell Viability - BJ (AID 421; calls by dose curve;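 note: potency is the fitted concentration of half-maximal effect; cells exposed to compound for 40 hours at 37 °C before readout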); conditions: BJ fibroblast viability, qHTS
Outline: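 Cytotoxicity as drop in intracellular ATP (CellTiter-Glo, 20 min RT) after 40 hr compound exposure of BJ fibroblasts at 37 °C. Titrations scaled between DMSO and 100 uM tamoxifen, Hill-fitted for AC50.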

[9] = Cell Viability - Hek293 (AID 427;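 active = compounds whose dose-response curve shows a full or clear partial loss of cell viability, called from curve shape rather than a numeric limit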;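 note: potency is the fitted concentration of half-maximal effect; cells exposed to compound for 40 hours at 37 °C before reading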); conditions: qHTS
Outline: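 Luminescent ATP content (CellTiter-Glo, 20 min at room temperature) was measured after a 40 hr, 37 °C compound exposure of HEK293 cells. AC50 values came from Hill-equation fits of qHTS concentration-response data normalized to DMSO and 100 uM tamoxifen.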

[10] = Cell Viability - MRC5 (AID 434; calls by dose curve;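 note: potency is the fitted concentration of half-maximal effect; potency reflects cytotoxicity seen as loss of intracellular ATP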); conditions: MRC5 lung fibroblast viability, qHTS
Outline: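 ATP luminescence read-out (CellTiter-Glo, 20 min RT) after 40 hr, 37 °C compound exposure of 1500 MRC5 cells/well. Data normalized to DMSO (basal) and 100 uM tamoxifen (100% inhibition); AC50 from standard Hill equation.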

[11] = Cell Viability - SK-N-SH (AID 435; calls by dose curve; note: potency is the fitted concentration of half-maximal effect); conditions: SK-N-SH neuroblastoma cell viability qHTS
Outline: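 Human neuroblastoma line, 40 h exposure at 37 °C, ATP quantified via luciferase luminescence; DMSO and 100 uM tamoxifen define 0 and 100% inhibition for AC50 fitting.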

[12] = Cell Viability - N2a (AID 540; active = well fitted curve in the direction sought with a large enough effect; an effect the other way counts as inactive or inconclusive;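 note: plate controls were DMSO alone for no effect and tamoxifen control for full effect; nearly all actives have a fitted effect of over 45% in size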); conditions: N2a mouse neuroblastoma cell viability; activity change, negative = cytotoxicity: at 92.2 µM (top of the series)
Outline: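 CellTiter-Glo ATP luminescence, read 20 min after reagent at room temperature, reported viability following 40 h compound treatment at 37 °C. N2a mouse neuroblastoma cells seeded 1500/well; Hill equation gave AC50.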

[13] = Cell Viability - HUV-EC-C (AID 542; active = well fitted curve in the direction sought with a large enough effect; an effect the other way counts as inactive or inconclusive; note: % is set by controls: 0 for no effect and ±100 for the full control effect; nearly all actives have a fitted effect of over 35% in size)
Outline: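 CellTiter-Glo luminescence measured ATP loss in HUV-EC-C cells (1000/well) after 40 hr compound exposure at 37 °C, in complete culture medium. Concentration-response data were Hill-fitted to give AC50.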

[14] = Cell Viability - SH-SY5Y (AID 544; active = well fitted curve in the direction sought with a large enough effect; an effect the other way counts as inactive or inconclusive; note: nearly all actives have a fitted effect of over 55% in size; note: potency is the fitted concentration of half-maximal effect;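 for viability change, negative = cytotoxic: 0% = DMSO alone and -100% = 100 µM tamoxifen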); conditions: SH-SY5Y neuroblastoma cell viability; viability change, negative = cytotoxic: at 92.2 µM (top of the series)
Outline: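 Cytotoxicity measured via ATP-dependent luciferase luminescence (CellTiter-Glo) following 40 h, 37 °C exposure of 1500 SH-SY5Y cells per well. Concentration-response data were fitted with the standard Hill equation to give AC50.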

[15] = Cell Viability - Renal Proximal Tubule (AID 545; active = well fitted curve in the direction sought with a large enough effect; an effect the other way counts as inactive or inconclusive;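 note: 0% = DMSO only and -100% = 100 µM tamoxifen; nearly all actives have a fitted effect of over 40% in size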)
Outline: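 In this qHTS format, normal rat kidney-derived proximal tubule cells in complete culture medium receive compound titrations, then sit 40 hours at 37 °C before luciferase-based ATP quantitation; potency is reported as AC50 from concentration-response curves.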

[16] = Cell Viability - Jurkat (AID 426;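 active = dose-dependent loss of cell ATP signal giving a full or clear fitted curve, ranked by lower potency value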; note: potency is the fitted concentration of half-maximal effect); conditions: qHTS
Outline: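 Cytotoxicity taken as drop in cellular ATP (CellTiter-Glo luminescence, 20 min room temperature) after 40 hr, 37C treatment of 5000 Jurkat Clone E6-1 cells per well; concentration-response fitted with Hill equation for AC50.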

[17] = Cell Viability - HepG2 (AID 433; calls by dose curve;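 note: potency is the fitted concentration of half-maximal effect; potency for ATP loss meaning cytotoxicity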); conditions: qHTS
Outline: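 In this qHTS format, a 40 h, 37 °C compound incubation of HepG2 cells in complete medium precedes a 20 min CellTiter-Glo step at room temperature. Tamoxifen and doxorubicin serve as positive controls; Hill-equation fits yield AC50.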

[18] = Cell Viability - NIH 3T3 (AID 541; active = well fitted curve in the direction sought with a large enough effect; an effect the other way counts as inactive or inconclusive; note: nearly all actives have a fitted effect of over 25% in size; note: potency is the fitted concentration of half-maximal effect;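 for activity change, negative = cytotoxicity: plate controls were DMSO alone for no effect and tamoxifen positive control for full effect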); conditions: NIH 3T3 cell viability, qHTS; activity change, negative = cytotoxicity: at 92.2 µM (top of the series)
Outline: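 Intracellular ATP (CellTiter-Glo luminescence, 20 min at room temperature) measured after 40 hr compound exposure at 37 °C of 1000 NIH 3T3 mouse fibroblasts/well in complete medium; AC50 derived by Hill-equation modelling of qHTS concentration-response curves.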

[19] = Cell Viability - H-4-II-E (AID 543; active = well fitted curve in the direction sought with a large enough effect; an effect the other way counts as inactive or inconclusive; note: nearly all actives have a fitted effect of over 35% in size; note: potency is the fitted concentration of half-maximal effect)
Outline: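 CellTiter-Glo luminescence (intracellular ATP) measured after 40 h compound exposure at 37 °C in H-4-II-E rat hepatoma cells seeded at 1500/well. Values are AC50s fitted with the standard Hill equation.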

| SMILES | outcome [1] | Potency [2] | outcome [3] | Potency [4] | Potency [5] | outcome [6] | activity change, negative = inhibition ([7]; at 17.2 µM (top of the series)) | activity change, negative = inhibition ([7]; at 38 µM (top of the series)) | Potency [8] | Potency [9] | Potency [10] | Potency [11] | activity change, negative = cytotoxicity [12] | outcome [13] | Potency [14] | Potency [15] | Potency [16] | Potency [17] | Potency [18] | Potency [19] |
| --- | --- | --- | --- | --- | --- | --- | --- | --- | --- | --- | --- | --- | --- | --- | --- | --- | --- | --- | --- | --- |
| Cc1cc(C(C)(C)C)c(O)c(C)c1CC1=NCCN1 | inactive | inactive | inactive | > 46 µM and > 20.6 µM | > 46 µM and > 20.6 µM | inactive |  |  |  |  |  |  |  |  |  |  |  |  |  |  |
| Nc1nc2c(ncn2COC(CO)CO)c(=O)[nH]1 | inactive | inactive | inactive | > 46 µM and > 20.6 µM | > 46 µM and > 20.6 µM | inactive | 3.07% | -0.352% |  |  |  |  |  |  |  |  |  |  |  |  |
| COc1ccc(CCN(C)CCCC(C#N)(c2ccc(OC)c(OC)c2)C(C)C)cc1OC (stereo not drawn) | inactive |  | inactive |  |  | inactive |  |  | > 92 µM | > 92 µM | > 92 µM | > 92 µM | -16.5% | inactive | inactive | inactive |  |  |  |  |
| COc1nc(C)nc(Cl)c1NC1=NCCN1 | inactive | inactive | inactive | > 46 µM and > 20.6 µM | > 46 µM and > 20.6 µM | inactive | -14.9% | 10.4% |  |  |  |  |  |  |  |  |  |  |  |  |
| COc1ccc2c(c1)c(CC(=O)O)c(C)n2C(=O)c1ccc(Cl)cc1 | inactive | 10 µM (active) | inactive | > 46 µM and > 20.6 µM | > 46 µM and > 20.6 µM | inactive | -5.62% and 13.9% | 8.92% | > 92 µM | > 92 µM | > 92 µM | > 92 µM | 0.758% | inactive | inactive | inactive | > 92 µM | > 92 µM | inactive | inactive |
| NC(=O)OCC(COC(N)=O)c1ccccc1 | inactive | inactive | inactive | > 46 µM and > 20.6 µM | > 46 µM | inactive | 3.58% | 8.56% |  |  |  |  |  |  |  |  |  |  |  |  |
| O=c1[nH]cc(F)c(=O)[nH]1 | inactive | inactive | inactive | > 46 µM | > 46 µM | inactive |  | 18.8% | > 92 µM | > 92 µM | > 92 µM | 9.55 µM | -18.1% | inactive | 15.8 µM (active) |  | > 92 µM | > 92 µM | 0.316 µM (active) | 0.631 µM (active) |
| Cc1cn([C@H]2C[C@H](N=[N+]=[N-])[C@@H](CO)O2)c(=O)[nH]c1=O | inactive |  | inactive | > 20.6 µM |  | inactive | 15.9% |  | > 92 µM | > 92 µM | > 92 µM | > 92 µM | -7.33% | inactive | inactive | inactive | > 92 µM | > 92 µM | inactive | inactive |
| CCOC(=O)c1ncn2c1CN(C)C(=O)c1cc(F)ccc1-2 | inactive | 1.58 µM (active) |  |  |  |  |  | -1.55% |  |  |  |  |  |  |  |  |  |  |  |  |
| Nc1c2c(nc3ccccc13)CCCC2 | inactive | 3.16 µM (active) and 794 nM (active) and 501 nM (active) | inactive |  |  | inactive |  |  | > 92 µM | > 92 µM | > 92 µM | > 92 µM | -21.2% | inactive | inactive | inactive |  | > 92 µM | inactive |  |
